Experimental findings from PubChem BioAssay AID485367 (National Center for Advancing Translational Sciences (NCATS), 2010) are described below.

Hit rate of the full screen: of about 330,000 compounds, about 560 (0.17%) were called active. A call without a number means that no potency is given here. Roughly 1% stayed inconclusive and do not appear here. Calls follow the shape of the dose curve; as a rule, active = well fitted inhibition curve with a large enough effect; inconclusive = small, poorly fitted or top-dose-only effect, or effect the other way; inactive = flat fitted curve, though single readings scatter. The full list was thinned out, with actives kept by preference.
Potency is read from the fitted curve at half-maximal effect.

Sequence of ATP-dependent 6-phosphofructokinase (Trypanosoma brucei brucei) (O15648 whole entry, looked up): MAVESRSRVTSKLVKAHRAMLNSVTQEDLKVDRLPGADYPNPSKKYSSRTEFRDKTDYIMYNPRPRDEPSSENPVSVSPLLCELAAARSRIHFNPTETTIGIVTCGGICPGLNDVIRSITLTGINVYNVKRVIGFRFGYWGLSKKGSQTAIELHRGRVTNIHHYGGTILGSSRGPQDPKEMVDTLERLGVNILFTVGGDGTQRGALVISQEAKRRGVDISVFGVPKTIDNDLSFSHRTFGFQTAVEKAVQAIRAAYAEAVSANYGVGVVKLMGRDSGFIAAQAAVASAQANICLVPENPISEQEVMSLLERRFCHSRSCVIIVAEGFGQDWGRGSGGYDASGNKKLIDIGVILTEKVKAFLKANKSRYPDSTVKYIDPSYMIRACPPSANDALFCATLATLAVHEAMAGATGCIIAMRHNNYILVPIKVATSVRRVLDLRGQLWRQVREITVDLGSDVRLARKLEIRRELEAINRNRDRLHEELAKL

The assay has as its target ATP-dependent 6-phosphofructokinase (Trypanosoma brucei brucei) (UniProt O15648). As to the kind of experiment: qHTS Assay to Find Inhibitors of T. brucei phosphofructokinase. Also: nearly all actives have a fitted effect of over 60% in size. As to conditions: T. brucei PFK, ADP-Glo luminescence; series mostly up to 57.5 µM. A digest of the protocol:
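In TEA buffer at pH 8.0 with 5 mM MgCl2, enzyme (1.25 nM) converted F6P (0.5 mM) and ATP (0.1 mM) for 45 min at room temperature. ADP product was read by luciferase luminescence.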
`COC(=O)CNC(=O)c1ccc2c(c1)S(=O)(=O)c1ccccc1C2=O`: the Potency result is “inactive”. For the compound `CCCCC(CC(C)O)c1n[nH]c(=S)n1-c1ccccc1` (stereo not drawn), the Potency result was “inactive”. To `O=C(COC(=O)c1cc[n+]([O-])cc1)Nc1ccc(Cl)c(C(F)(F)F)c1` belongs “inactive”; to `COc1ccc(C)cc1NC(=O)CCS(=O)(=O)c1cccc2nonc12`, “inactive”. To `CCOc1cc(/C=N/n2cnnc2)c(Br)cc1O` belongs “inactive”; to `O=C(NNS(=O)(=O)c1ccccc1)c1cnn(-c2ccc(Cl)cc2)c1C(F)(F)F`, “inactive”.

In the case of `CCOc1ccc(N2C(=O)CSC2=NC#N)cc1`, the Potency result was “inactive”. To `O=C(COC(=O)c1cccc(Cl)c1)Nc1ccc2[nH]c(=O)[nH]c2c1` belongs “inactive”; to `COCCOC(=O)c1c(C)oc2cc(Br)c(OCC(N)=O)cc12`, “inactive”; to `Cc1cccc(N=C2NC(=O)CS2)c1C`, “inactive”. The value for `CC(=O)NCc1ccc(-c2csc(NC(=O)CCCc3nc4ccccc4c(=O)[nH]3)n2)cc1` was “inactive”.

For `CCCCc1nnc(NC(=O)CS(=O)(=O)Cc2ccccc2)s1`, the Potency entry is “inactive”. Regarding `O=S(=O)(NC1CC1)c1ccc(F)c(F)c1`, the Potency result was “inactive”.

For the compound `CCOc1ccc(/C=C/C(=O)N(CC)CC(=O)NCc2cccs2)cc1OC`, the Potency result was “inactive”.

For `O=C(Nc1nnc(Cc2ccc(Cl)cc2)s1)c1cccnc1`, the Potency entry is “inactive”. In the case of `CCc1ccc(Nc2nnc(SCC(=O)c3ccc4c(c3)NC(=O)CO4)s2)cc1`, the Potency result is “inactive”.

In the case of `CC(C)(C)OC(=O)C[C@@H]1C/C=C\C[C@@H](CC(=O)N[C@@H](CO)Cc2ccccc2)C(=O)N2CCC[C@H]2COC1=O`, the Potency result is “inactive”. The value for `CC(NC(=O)CCCC1CCCCC1)c1ccc(S(N)(=O)=O)cc1` (stereo not drawn) was “inactive”. To `O=C(O)CCN=C1CCc2ccccc2N1` belongs “inactive”; to `Cc1cccc(CCNS(=O)(=O)c2ccc(S(=O)(=O)NC3CCCC3)cc2)c1`, “inactive”; to `Cn1sc(=O)c2cc(S(=O)(=O)NC3CC3)ccc21`, 15.1 µM (active). For `Cc1ccc(OCCCCc2c(C)n[nH]c2C)cc1`, the Potency entry was “inactive”. To `CC1CCC(N2CC(=O)N(Cc3ccc4c(c3)OCO4)C(c3ccc(F)cc3)C2=O)CC1` (stereo not drawn) belongs “inactive”; to `Nc1ccc(Nc2cc(O)c3ncccc3c2)cc1`, “inactive”; to `NS(=O)(=O)c1ccc(NC(=S)NC(=O)c2cccc(Br)c2)cc1`, “inactive”. The value for `O=C(COc1ccc([N+](=O)[O-])cc1Cl)Nc1ccc2[nH]c(=O)[nH]c2c1` was “inactive”; that for `O=C(CSc1nnc(N2CCOCC2)n1-c1cccc(F)c1)N1CCN(c2ccccn2)CC1` was “inactive”. To `O=C(COC(=O)CCC(=O)c1cccs1)NCc1ccco1` belongs 6.75 µM (active).

Turning to `FC(F)(F)C1CCCN(c2nsc3ccccc23)C1` (stereo not drawn), the Potency is 6.75 µM (active). The value for `CN1CCN(C(=O)c2ccc(NS(=O)(=O)c3ccccc3)cc2)CC1` was “inactive”; that for `O=C(Nc1ccc(Cl)c(Cl)c1)N1CC=C(c2ccccc2)CC1` was “inactive”. To `CC(C)[C@H](NC(=O)N1CCn2c1nc1ccccc12)C(=O)NCCc1ccccc1` belongs “inactive”; to `CC(C)(C)c1cc(C(=O)NCc2cccnc2)ccn1`, “inactive”. To `COc1ccc(N2CCN(S(=O)(=O)c3ccc4c(c3)NC(=O)C(C)C(=O)N4)CC2)cc1` (stereo not drawn) belongs “inactive”. For the compound `Nc1nnc(SCC(=O)NC2CCCc3ccccc32)s1` (stereo not drawn), the Potency result is “inactive”. In the case of `CCCN(CC(=O)Nc1ccc(OC)c(OC)c1)CC(=O)Nc1ccc(F)c(F)c1F`, the Potency result is “inactive”. The value for `Cc1ccc(C(CC(=O)O)NC(=O)c2ccc(S(=O)(=O)N3CCCC3)cc2)cc1` (stereo not drawn) was “inactive”; that for `NC(=O)c1ncc(C(F)(F)F)cc1Oc1ccc(F)cc1` was “inactive”; that for `COCc1ccc(C(=O)N2CCc3c([nH]c4ccccc34)C2c2ccccn2)s1` (stereo not drawn) was “inactive”.

Take `COC(=O)CN1C(=O)N/C(=C/c2ccc(OC)c(C)c2OC)C1=O`: the Potency entry is “inactive”. The value for `O=C(c1ccccc1)c1cc(-c2ccccn2)c(N2CCOCC2)s1` was “inactive”; that for `O=C(CC1C(=O)NCCN1CC(c1ccccc1)c1ccccc1)NCC1CCOCC1` (stereo not drawn) was “inactive”; that for `C/C(=N/N1CCN(Cc2cccc3ccccc23)CC1)c1cccnc1` was “inactive”. The value for `O=S(=O)(NC1CCN(S(=O)(=O)c2ccc3c(c2)OCCO3)CC1)c1c(F)cccc1F` was “inactive”; that for `COc1ccc(NC(=O)Cn2cc(C(=O)c3ccncc3)c(=O)c3cc(C)ccc32)cc1Cl` was “inactive”. As for `CCc1ccc(N(CC)c2ncnc3nc[nH]c23)cc1`, the Potency entry is “inactive”. Regarding `C=CCn1cc(-c2cccc(C(F)(F)F)c2)cc(C#N)c1=O`, the Potency entry was “inactive”. To `NS(=O)(=O)c1ccc(CCNC(=S)Nc2ccc(S(N)(=O)=O)cc2)cc1` belongs “inactive”. The value for `CCCCNC(=O)OCCSCCS(=O)(=O)c1ccc(Cl)cc1` was “inactive”; that for `O=C(CCN1C(=O)C2C3C=CC(C3)C2C1=O)Oc1ccc2ccccc2c1` (stereo not drawn) was “inactive”. In the case of `CC1CCC(NS(=O)(=O)c2ccc3c(c2)n(C)c(=O)c(=O)n3C)CC1` (stereo not drawn), the Potency entry is “inactive”.

With `Cc1cccc(NS(=O)(=O)c2cc(Cl)ccc2Cl)n1`, the Potency entry was “inactive”. The value for `O=C(Nc1ccncc1)c1ccc(Cl)c([N+](=O)[O-])c1` was 26.9 µM (active); that for `CCOC(=O)c1ccccc1NC(=O)CSc1nc2ccccc2c(=O)[nH]1` was “inactive”; that for `Cn1c(=O)c([N+](=O)[O-])c(Oc2ccccc2)c2ccccc21` was “inactive”.

As to `Cc1nc2nc(COc3ccccc3)[nH]n2c(=O)c1C`, the Potency result was “inactive”. To `Cc1[nH][nH]c(=O)c1C(c1ccc2c(c1)OCO2)c1c(C)[nH][nH]c1=O` belongs 23.9 µM (active). The value for `O=C(CN1C(=O)NC2(CCCC2)C1=O)Nc1ccc(F)c(F)c1F` was “inactive”; that for `CCN(CC(=O)Nc1cccc(S(=O)(=O)N2CCCCC2)c1)Cc1ccccc1` was “inactive”; that for `Cc1cc([N+](=O)[O-])nn1Cc1ccc(F)cc1` was “inactive”. To `Cn1nc(C(F)(F)F)cc1-c1ccc(/C=C(\C#N)C(=O)c2cccc(C(F)(F)F)c2)s1` belongs “inactive”.

For `O=C(NC1CCCCC1)c1ccc(CNc2c(N3CCOCC3)c(=O)c2=O)cc1`, the Potency result was “inactive”. Take `O=[N+]([O-])c1ccc(N2CCN(c3ccc(O)cc3)CC2)c(Cl)c1`: the Potency result was “inactive”.

In the case of `Cc1ccc(C(C[N+](=O)[O-])c2c(C)cc3ccccn23)cc1` (stereo not drawn), the Potency entry was “inactive”. The value for `Nn1c(SCC(=O)Nc2ccc3c(c2)CCC3)nnc1C1CC1` was “inactive”; that for `Cc1cccc(NC(=S)Nc2ccc(Cl)c(Cl)c2)c1` was 10.7 µM (active).

`COc1ccc(C(=O)OCC(=O)Nc2ccc3[nH]c(=O)[nH]c3c2)c(OC)c1OC`: the Potency was 21.3 µM (active). The value for `Cc1cc(C)c(S(=O)(=O)n2cc(C(C)C(N)C(=O)O)c3ccccc32)c(C)c1` (stereo not drawn) was “inactive”.
